Results: the supplement of paper PMC10849652
Of roughly 7,900 targets only a part is listed; those with a hit were picked by preference. About 0.6% of all pairs of compound and target were hits.

Key:
Test in all cases: log2 fold change, soluble protein after heating vs DMSO (PISA); higher = thermal stabilisation; K562 cells, 10 uM, 30 min; active = over 0.2 and 3.5 SD of the protein, either way, in both replicates (recomputed)
[1] = compound: CC1=C(C=C(C=C1)NC(=O)C2=CC(=CC=C2)C(C)(C)C#N)NC3=CC4=C(C=C3)N=CN(C4=O)C
Procedure, shortened: (§1)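 For each measurement, 10 μM compound was applied for 30 min to K562 cells at 2×10^6 cells/mL. Aliquots were heated for 3 min across 48°C-58°C, pooled, and extracted in PBS with 0.5% NP-40 at 4°C; the supernatant after 21,000xg for 90 min was soluble protein. This was quantified by TMTpro 16plex LC-MS/MS with channel sums equalised, and thermal stability was reported relative to control samples from duplicates, on a log2 fold-change scale.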

[2] = compound: CC1=C(C=C(C=C1)NC(=O)C2=CC(=CC=C2)N(C)C)NC(=O)C3=CC=C(C=C3)O
Procedure, shortened: as §1

[3] = compound: CC1=CC=C(C=C1)SC2=C3C=C(SC3=CN=C2)C(=O)N
Procedure, shortened: as §1

[4] = compound: CC1=NC(=CC=C1)C2=C(N=C(N2)C(C)(C)C)C3=CC4=NC=CN=C4C=C3
Procedure, shortened: as §1

Nexturastat A = compound: CCCCN(Cc1ccc(C(=O)NO)cc1)C(=O)Nc1ccccc1 [Nexturastat A]
Procedure, shortened: as §1

vemurafenib = compound: CCCS(=O)(=O)Nc1ccc(F)c(C(=O)c2c[nH]c3ncc(-c4ccc(Cl)cc4)cc23)c1F [vemurafenib]
Procedure, shortened: as §1

[5] = compound: CCCS(=O)(=O)Nc1ccc(F)c(C(=O)c2c[nH]c3ncc(Cl)cc23)c1F
Procedure, shortened: as §1

[6] = compound: CCCc1cc(C)[nH]c(=O)c1CNC(=O)c1cc(-c2ccnc(N3CCN(C)CC3)c2)cc2c1cnn2C(C)C
Procedure, shortened: as §1

givinostat = compound: CCN(CC)Cc1ccc2cc(COC(=O)Nc3ccc(C(=O)NO)cc3)ccc2c1 [givinostat]
Procedure, shortened: as §1

barasertib = compound: CCN(CCCOc1ccc2c(Nc3cc(CC(=O)Nc4cccc(F)c4)[nH]n3)ncnc2c1)CCOP(=O)(O)O [barasertib]
Procedure, shortened: as §1

[7] = compound: CC[C@@H]1C(=O)N(C)c2cnc(Nc3ccc(C(=O)NC4CCN(C)CC4)cc3OC)nc2N1C1CCCC1
Procedure, shortened: as §1

volasertib = compound: CC[C@@H]1C(=O)N(C)c2cnc(Nc3ccc(C(=O)N[C@H]4CC[C@H](N5CCN(CC6CC6)CC5)CC4)cc3OC)nc2N1C(C)C [volasertib]
Procedure, shortened: as §1

[8] = compound: CC[C@H](C)N1C=C(C2=C(C=C(C=C21)C3=CN=C(C=C3)N4CCNCC4)C(=O)NCC5=C(C=C(NC5=O)C)C)C
Procedure, shortened: as §1

epoxomicin = compound: CC[C@H](C)[C@@H](C(=O)N[C@@H]([C@@H](C)O)C(=O)N[C@@H](CC(C)C)C(=O)[C@]1(CO1)C)NC(=O)[C@H]([C@@H](C)CC)N(C)C(=O)C [epoxomicin]
Procedure, shortened: as §1

[9] = compound: CCn1c(C(=O)N(C2CC2)C2CC2)cc2c3c(ncn3C)c(Nc3cc(C)n(C)n3)nc21
Procedure, shortened: as §1

[10] = compound: CCn1cc(-c2ccnc3[nH]c(-c4cccc(CN(C)C)c4)cc23)c(-c2ccc(NC(=O)N(C)C)cc2)n1
Procedure, shortened: as §1

[11] = compound: CN(C)CC(=O)Nc1ccc2[nH]c(=O)c3ccccc3c2c1
Procedure, shortened: as §1

rosiglitazone = compound: CN(CCOC1=CC=C(C=C1)C[C@H]2C(=O)NC(=O)S2)C3=CC=CC=N3 (racemic) [rosiglitazone]
Procedure, shortened: as §1

[12] = compound: CN1C2=C(C3=C1C(=O)N(N=C3)CC4=CC(=CC=C4)N)SC(=C2)S(=O)C
Procedure, shortened: as §1

[13] = compound: CN1CCC(CNc2ccc3ncc(-c4cccc(OC(F)(F)F)c4)n3n2)CC1
Procedure, shortened: as §1

Measured: log2 fold change

CNOT4 isoform 6 (UniProt O95628)
UniProt O95628, sequence (O95628 whole entry, looked up): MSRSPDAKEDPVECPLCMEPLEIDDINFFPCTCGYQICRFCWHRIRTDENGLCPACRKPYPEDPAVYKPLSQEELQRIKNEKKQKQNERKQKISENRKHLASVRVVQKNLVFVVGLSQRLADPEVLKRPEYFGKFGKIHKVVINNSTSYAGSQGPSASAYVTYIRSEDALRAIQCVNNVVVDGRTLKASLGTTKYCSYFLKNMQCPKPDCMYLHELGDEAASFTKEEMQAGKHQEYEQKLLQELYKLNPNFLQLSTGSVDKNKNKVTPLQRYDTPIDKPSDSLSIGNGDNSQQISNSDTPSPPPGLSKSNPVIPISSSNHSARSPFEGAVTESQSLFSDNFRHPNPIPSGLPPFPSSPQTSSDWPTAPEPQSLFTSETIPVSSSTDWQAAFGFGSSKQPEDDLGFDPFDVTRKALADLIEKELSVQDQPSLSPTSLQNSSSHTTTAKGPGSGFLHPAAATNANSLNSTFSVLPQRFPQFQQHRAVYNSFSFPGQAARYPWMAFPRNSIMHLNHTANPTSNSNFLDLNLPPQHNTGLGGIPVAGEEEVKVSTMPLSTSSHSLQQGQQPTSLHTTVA
inactive: [1] -0.056 | [2] -0.012 | [3] 0.005 | [4] 0.023 | Nexturastat A -0.122 | vemurafenib -0.014 | [5] -0.007 | [6] -0.069 | givinostat -0.064 | barasertib 0.007 | [7] -0.008 | volasertib -0.109 | [8] 0.031 | epoxomicin 0.006 | [9] 0.007 | [10] -0.056 | [11] 0.003 | rosiglitazone 0.036 | [12] 0.028 | [13] -0.095

CPD (UniProt O75976)
inactive: [1] -0.017 | [2] 0 | [3] -0.01 | [4] -0.016 | Nexturastat A -0.001 | vemurafenib -0.017 | [5] -0.021 | [6] -0.062 | givinostat 0.016 | barasertib 0.011 | [7] -0.152 | volasertib -0.33 | [8] -0.017 | epoxomicin 0.025 | [9] 0.036 | [10] -0.044 | [11] -0.024 | rosiglitazone 0.002 | [12] 0.029
active: [13] -0.399

CRLF3 (UniProt Q8IUI8)
UniProt Q8IUI8, sequence (Q8IUI8 whole entry, looked up): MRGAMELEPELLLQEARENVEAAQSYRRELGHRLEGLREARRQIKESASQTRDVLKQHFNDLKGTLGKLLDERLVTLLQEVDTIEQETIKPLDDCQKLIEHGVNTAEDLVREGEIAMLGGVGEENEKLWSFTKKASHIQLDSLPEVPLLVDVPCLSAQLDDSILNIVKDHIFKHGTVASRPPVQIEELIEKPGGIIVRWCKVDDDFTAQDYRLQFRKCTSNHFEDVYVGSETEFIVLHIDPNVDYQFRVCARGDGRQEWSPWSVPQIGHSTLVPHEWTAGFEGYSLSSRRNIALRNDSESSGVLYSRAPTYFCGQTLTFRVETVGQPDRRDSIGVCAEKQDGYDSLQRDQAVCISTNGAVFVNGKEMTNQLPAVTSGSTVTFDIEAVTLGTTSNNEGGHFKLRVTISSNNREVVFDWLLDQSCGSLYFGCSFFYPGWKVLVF
inactive: [1] 0.05 | [2] -0.015 | [3] 0.03 | [4] -0.071 | Nexturastat A 0.005 | vemurafenib 0.057 | [5] 0.044 | [6] 0.025 | givinostat 0.065 | barasertib 0.073 | [7] -0.085 | volasertib -0.277 | [8] 0.067 | epoxomicin 0 | [9] -0.069 | [10] -0.041 | [11] 0.024 | rosiglitazone 0.041 | [12] 0.031
active: [13] -0.268

CHCHD4 isoform 2 (UniProt Q8N4Q1)
UniProt Q8N4Q1, sequence (Q8N4Q1 whole entry, looked up): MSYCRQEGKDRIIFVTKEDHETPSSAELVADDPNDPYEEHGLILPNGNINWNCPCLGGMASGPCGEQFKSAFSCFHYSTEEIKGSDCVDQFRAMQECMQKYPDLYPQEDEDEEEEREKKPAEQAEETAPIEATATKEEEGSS
active: [13] 0.795
inactive: [1] 0.373 | [2] 0.001 | [3] 0.157 | [4] -0.035 | Nexturastat A -0.026 | vemurafenib -0.015 | [5] 0.412 | [6] -0.063 | givinostat 0.029 | barasertib -0.024 | [7] -0.009 | volasertib -0.125 | [8] -0.096 | epoxomicin -0.186 | [9] -0.034 | [10] 0.231 | [11] -0.023 | rosiglitazone -0.007 | [12] -0.107

CIT isoform 4 (UniProt O14578)
inactive: [1] -0.105 | [2] 0.017 | [3] -0.003 | [4] -0.032 | Nexturastat A -0.02 | vemurafenib -0.012 | [5] 0.01 | [6] 0.002 | givinostat 0.033 | barasertib 0.047 | [7] 0.068 | volasertib -0.225 | [8] 0.134 | epoxomicin 0.017 | [9] -0.041 | [10] -0.033 | [11] -0.037 | rosiglitazone 0.057 | [12] 0 | [13] -0.033

C16orf58 (UniProt Q96GQ5)
inactive: [1] -0.04 | [2] 0.001 | [3] 0.021 | [4] 0.003 | Nexturastat A -0.049 | vemurafenib -0.007 | [5] 0.005 | [6] -0.075 | givinostat -0.012 | barasertib -0.011 | [7] -0.055 | volasertib -0.013 | [8] -0.005 | epoxomicin 0.029 | [9] 0.015 | [10] -0.018 | [11] 0.006 | rosiglitazone 0.039 | [12] -0.037 | [13] -0.086

COPS4 (UniProt Q9BT78)
UniProt Q9BT78, sequence (Q9BT78 whole entry, looked up): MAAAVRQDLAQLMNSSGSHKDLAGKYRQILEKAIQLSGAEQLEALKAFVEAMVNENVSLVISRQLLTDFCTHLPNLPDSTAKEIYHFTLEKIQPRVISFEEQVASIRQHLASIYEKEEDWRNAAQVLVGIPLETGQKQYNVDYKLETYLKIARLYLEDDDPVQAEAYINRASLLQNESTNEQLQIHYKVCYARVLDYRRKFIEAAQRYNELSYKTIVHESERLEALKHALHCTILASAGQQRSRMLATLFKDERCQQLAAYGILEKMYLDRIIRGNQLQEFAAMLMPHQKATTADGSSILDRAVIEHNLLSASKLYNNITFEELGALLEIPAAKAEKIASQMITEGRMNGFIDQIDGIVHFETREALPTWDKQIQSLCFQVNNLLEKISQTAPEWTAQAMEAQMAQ
inactive: [1] -0.001 | [2] -0.019 | [3] 0.019 | [4] 0.033 | Nexturastat A -0.062 | vemurafenib 0.049 | [5] 0.071 | [6] -0.037 | givinostat -0.025 | barasertib -0.002 | [7] -0.045 | volasertib -0.007 | [8] 0.013 | epoxomicin 0.047 | [9] 0.001 | [10] -0.022 | [11] 0.023 | rosiglitazone 0.018 | [12] -0.092 | [13] -0.007

CAMSAP1 isoform 3 (UniProt Q5T5Y3)
UniProt Q5T5Y3, sequence (Q5T5Y3 whole entry, looked up): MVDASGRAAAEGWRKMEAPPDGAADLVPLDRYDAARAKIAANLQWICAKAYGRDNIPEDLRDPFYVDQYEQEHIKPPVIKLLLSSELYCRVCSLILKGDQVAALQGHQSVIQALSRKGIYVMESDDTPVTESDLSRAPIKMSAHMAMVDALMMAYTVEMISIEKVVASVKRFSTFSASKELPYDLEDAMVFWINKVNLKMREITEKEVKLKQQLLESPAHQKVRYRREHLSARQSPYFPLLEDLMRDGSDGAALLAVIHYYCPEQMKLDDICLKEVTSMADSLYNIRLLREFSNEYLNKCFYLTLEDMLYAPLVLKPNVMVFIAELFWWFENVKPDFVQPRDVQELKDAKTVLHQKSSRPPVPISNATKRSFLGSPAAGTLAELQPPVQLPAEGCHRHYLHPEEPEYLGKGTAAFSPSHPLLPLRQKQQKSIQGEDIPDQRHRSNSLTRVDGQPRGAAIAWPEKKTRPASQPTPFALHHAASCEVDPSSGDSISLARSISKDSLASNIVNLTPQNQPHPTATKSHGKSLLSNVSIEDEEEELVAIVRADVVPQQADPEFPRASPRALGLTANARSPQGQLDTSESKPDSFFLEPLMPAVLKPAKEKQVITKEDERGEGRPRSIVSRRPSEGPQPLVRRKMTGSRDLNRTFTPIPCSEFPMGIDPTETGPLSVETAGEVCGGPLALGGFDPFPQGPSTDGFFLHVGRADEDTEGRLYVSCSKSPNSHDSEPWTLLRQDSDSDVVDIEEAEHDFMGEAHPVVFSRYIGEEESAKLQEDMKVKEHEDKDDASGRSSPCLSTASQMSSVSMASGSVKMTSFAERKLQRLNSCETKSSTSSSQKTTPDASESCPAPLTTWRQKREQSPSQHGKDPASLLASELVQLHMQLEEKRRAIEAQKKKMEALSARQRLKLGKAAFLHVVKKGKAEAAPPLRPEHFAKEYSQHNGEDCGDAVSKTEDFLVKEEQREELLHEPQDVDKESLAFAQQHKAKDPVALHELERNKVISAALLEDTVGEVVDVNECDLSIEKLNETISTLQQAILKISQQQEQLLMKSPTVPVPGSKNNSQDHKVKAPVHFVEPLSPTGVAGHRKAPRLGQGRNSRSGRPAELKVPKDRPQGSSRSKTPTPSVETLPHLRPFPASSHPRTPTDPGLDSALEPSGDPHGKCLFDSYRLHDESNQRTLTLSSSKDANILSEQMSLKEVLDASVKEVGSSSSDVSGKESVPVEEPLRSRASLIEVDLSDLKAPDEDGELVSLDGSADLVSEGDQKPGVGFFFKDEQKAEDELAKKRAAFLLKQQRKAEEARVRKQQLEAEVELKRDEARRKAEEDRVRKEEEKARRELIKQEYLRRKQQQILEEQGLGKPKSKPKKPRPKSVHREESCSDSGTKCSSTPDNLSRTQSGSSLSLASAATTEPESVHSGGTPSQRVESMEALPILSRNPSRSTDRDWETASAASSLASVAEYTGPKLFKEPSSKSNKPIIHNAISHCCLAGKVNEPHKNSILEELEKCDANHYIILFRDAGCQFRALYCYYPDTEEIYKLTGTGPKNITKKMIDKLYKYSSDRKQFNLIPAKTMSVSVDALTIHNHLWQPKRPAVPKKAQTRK
active: volasertib -0.576
inactive: [1] 0.03 | [2] -0.009 | [3] -0.02 | [4] -0.101 | Nexturastat A 0.168 | vemurafenib -0.274 | [5] 0.042 | [6] -0.19 | givinostat 0.151 | barasertib 0.077 | [7] -0.044 | [8] 0.184 | epoxomicin 0.068 | [9] 0.033 | [10] -0.003 | [11] -0.232 | rosiglitazone -0.011 | [12] 0.03 | [13] -0.254

CPT2 (UniProt P23786)
UniProt P23786, sequence (P23786 whole entry, looked up): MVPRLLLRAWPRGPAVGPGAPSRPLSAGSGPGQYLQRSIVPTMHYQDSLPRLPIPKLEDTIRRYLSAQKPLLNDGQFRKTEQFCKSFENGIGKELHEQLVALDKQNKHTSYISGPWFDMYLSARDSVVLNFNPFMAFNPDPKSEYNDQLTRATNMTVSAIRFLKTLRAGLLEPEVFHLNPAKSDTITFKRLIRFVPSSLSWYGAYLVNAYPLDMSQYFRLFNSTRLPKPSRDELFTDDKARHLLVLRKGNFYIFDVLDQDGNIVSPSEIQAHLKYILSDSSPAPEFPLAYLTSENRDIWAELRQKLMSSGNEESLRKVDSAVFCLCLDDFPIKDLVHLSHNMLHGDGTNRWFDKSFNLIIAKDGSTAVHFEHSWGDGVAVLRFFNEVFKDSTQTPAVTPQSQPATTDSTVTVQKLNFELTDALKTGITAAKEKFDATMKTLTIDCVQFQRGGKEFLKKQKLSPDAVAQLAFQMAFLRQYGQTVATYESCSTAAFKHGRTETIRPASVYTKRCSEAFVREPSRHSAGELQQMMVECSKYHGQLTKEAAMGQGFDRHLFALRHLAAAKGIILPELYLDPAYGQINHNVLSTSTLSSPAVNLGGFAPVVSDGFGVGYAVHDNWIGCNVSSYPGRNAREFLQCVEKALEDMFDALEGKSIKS
inactive: [1] 0.313 | [2] -0.105 | [3] 0.035 | [4] 0.019 | Nexturastat A -0.417 | vemurafenib 0.042 | [5] 0.007 | [6] 0.016 | givinostat 0.474 | barasertib 0.013 | [7] 0.235 | [8] -0.019 | epoxomicin 0.011 | [9] 0.109 | [10] 0.384 | [11] 0.088 | rosiglitazone 0.056 | [12] -0.136
active: volasertib 0.912 | [13] -0.613

CDK12 (UniProt Q9NYV4)
inactive: [1] 0.049 | [2] -0.001 | [3] -0.079 | [4] -0.077 | Nexturastat A 0.278 | vemurafenib -0.047 | [5] -0.002 | [6] 0.104 | givinostat 0.026 | barasertib -0.083 | [7] 0.147 | volasertib 0.237 | [8] 0.016 | epoxomicin -0.363 | [9] -0.005 | [10] 0.041 | [11] -0.027 | rosiglitazone -0.101 | [12] 0.392 | [13] -0.102

CTBS (UniProt Q01459)
UniProt Q01459, sequence (Q01459 whole entry, looked up): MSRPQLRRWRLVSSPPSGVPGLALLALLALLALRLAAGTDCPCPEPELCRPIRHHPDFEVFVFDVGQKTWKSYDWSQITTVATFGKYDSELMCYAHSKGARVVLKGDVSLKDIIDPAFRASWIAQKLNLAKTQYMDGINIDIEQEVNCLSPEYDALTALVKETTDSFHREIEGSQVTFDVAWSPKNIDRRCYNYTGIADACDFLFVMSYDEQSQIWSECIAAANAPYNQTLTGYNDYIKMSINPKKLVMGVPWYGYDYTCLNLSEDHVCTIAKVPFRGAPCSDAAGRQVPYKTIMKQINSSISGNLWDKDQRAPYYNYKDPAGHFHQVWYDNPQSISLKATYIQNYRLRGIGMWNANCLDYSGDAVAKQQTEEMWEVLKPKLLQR
active: [7] -0.494 | volasertib -0.376 | [13] -0.44
inactive: [1] 0.206 | [2] 0.014 | [3] -0.026 | [4] -0.065 | Nexturastat A 0.043 | vemurafenib 0.093 | [5] -0.017 | [6] 0.017 | givinostat 0.039 | barasertib 0.03 | [8] -0.074 | epoxomicin 0.033 | [9] 0.007 | [10] 0.069 | [11] 0.013 | rosiglitazone -0.058 | [12] 0.045

CPSF6 isoform 2 (UniProt Q16630)
UniProt Q16630, sequence (Q16630 whole entry, looked up): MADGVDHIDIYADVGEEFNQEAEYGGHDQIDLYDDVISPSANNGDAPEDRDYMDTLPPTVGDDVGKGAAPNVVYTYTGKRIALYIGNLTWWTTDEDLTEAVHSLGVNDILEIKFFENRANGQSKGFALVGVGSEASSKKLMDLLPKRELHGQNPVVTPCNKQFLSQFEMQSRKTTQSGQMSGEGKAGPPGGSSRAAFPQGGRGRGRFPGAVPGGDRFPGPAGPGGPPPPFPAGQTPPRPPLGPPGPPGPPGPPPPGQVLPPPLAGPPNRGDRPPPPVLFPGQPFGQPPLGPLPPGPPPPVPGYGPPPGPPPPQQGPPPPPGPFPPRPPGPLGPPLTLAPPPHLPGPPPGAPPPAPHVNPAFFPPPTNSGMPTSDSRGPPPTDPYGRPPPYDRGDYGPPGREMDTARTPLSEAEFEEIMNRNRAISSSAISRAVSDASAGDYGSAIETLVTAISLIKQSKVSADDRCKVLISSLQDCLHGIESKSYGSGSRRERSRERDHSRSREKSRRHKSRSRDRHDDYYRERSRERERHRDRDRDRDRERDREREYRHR
inactive: [1] 0.054 | [2] 0.02 | [3] -0.027 | [4] 0.02 | Nexturastat A -0.042 | vemurafenib 0.001 | [5] -0.069 | [6] 0.035 | givinostat 0.048 | barasertib -0.042 | [7] 0.016 | volasertib 0.02 | [8] 0.016 | epoxomicin -0.014 | [9] -0.037 | [10] -0.036 | [11] -0.062 | rosiglitazone 0.008 | [12] 0.004 | [13] -0.014

COPS8 (UniProt Q99627)
UniProt Q99627, sequence (Q99627 whole entry, looked up): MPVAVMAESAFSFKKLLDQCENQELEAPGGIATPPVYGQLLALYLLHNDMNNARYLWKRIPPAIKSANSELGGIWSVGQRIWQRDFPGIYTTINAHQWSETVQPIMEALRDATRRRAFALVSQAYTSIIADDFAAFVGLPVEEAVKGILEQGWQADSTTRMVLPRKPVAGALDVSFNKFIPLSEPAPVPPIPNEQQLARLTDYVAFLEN
inactive: [1] 0.031 | [2] -0.04 | [3] 0 | [4] -0.09 | Nexturastat A 0.126 | vemurafenib -0.003 | [5] -0.031 | [6] -0.056 | givinostat 0.049 | barasertib 0.009 | [7] -0.018 | volasertib 0.043 | [8] 0.032 | epoxomicin -0.047 | [9] 0.008 | [10] 0.013 | [11] 0.033 | rosiglitazone 0.041 | [12] 0.011 | [13] 0.113
